CHT inh – inhibits the human high affinity choline transporter. AID 488975. B-score at 10 µM. CHT-expressing cells, membrane potential dye, choline response; active compounds read low. hit rate 0.86% among 310,000;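 active = B-score over 3 SD under the library average, and starting fluorescence ratio not unusually high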;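 also: choline stimulus applied at its EC90 after an EC20 pre-addition; B-score computed on integrated fluorescence ratio after choline addition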
CHT allo act – human CHT allosteric activation; CHT-expressing cells, membrane potential dye, choline EC20; active compounds read high; LV-AA mutant CHT in HEK293 cells; B-score at 10 µM; hit rate 0.49% among 310,000; AID 488977;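 active = initial fluorescence not abnormally high and integrated response B-score, plate-corrected, over 3 SD above library mean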
ANO1 activ – mouse TMEM16A channel activation, primary screen; Q8BHY3; HEK293 TMEM16A/YFP-H148Q/I152L, iodide quench fluorescence; active compounds read low; B-score at 10 µM; hit rate 0.3% among 340,000; AID 623877;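 active = fluorescence-ratio B-score plate-corrected deviation score at least 3 library SD below zero, with starting fluorescence score within 5 deviations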;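 also: channel opened by trigger with iodide after compound preincubation; score built on the fluorescence ratio of max minus min over baseline; more negative score means more quench and so TMEM16A activation or potentiation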
ANO1 block – blocks the mouse calcium-activated chloride channel TMEM16A | HEK293 TMEM16A/YFP iodide influx fluorescence, ionomycin | normalized B-score (activity score, 25-100; higher = stronger inhibition) at 10 µM | hit rate 1.2% among 310,000;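 active = ratio plate-corrected score three or more library SD toward inhibition, starting fluorescence score within five deviations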;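 also: score derived from kinetic fluorescence span divided by baseline fluorescence per well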
TMEM16A reconf – reconfirmed blocker of mouse TMEM16A calcium-activated chloride channel; HEK293 TMEM16A/YFP-H148Q, iodide quench fluorescence; ionomycin added to raise cell calcium; hit rate 39% among 2,300; inhibition, % at 10 µM; AID 652189; shares compounds with ANO1 block;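 active = mean duplicate percent inhibition, scaled so buffer wells are 0 and the reference blocker 100, over three buffer SD above buffer mean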
TMEM16A Ca cntr – counter-screen for TMEM16A inhibitors: effect on calcium mobilization | shares compounds with ANO1 block | hit rate 2% among 2,300 | calcium response (% of ionomycin), % at 10 µM | TMEM16A/YFP HEK293, Fluo4 calcium mobilization | AID 652231;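 active = duplicate-averaged calcium signal over 20% of the ionomycin maximum, relative to buffer baseline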;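 also: each well's signal is peak minus trough fluorescence divided by its pre-addition baseline; 0% = buffer wells and 100% = ionomycin wells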
Parental YFP cnt – acts in parental YFP-HEK293 cells lacking TMEM16A, counter-screen; shares compounds with ANO1 block; iodide YFP quench, ionomycin; YFP ratio F(max-min)/F0 at 10 µM; 2,300 tested, under 10 active; AID 652233;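 active = yellow fluorescent protein signal ratio exceeding the buffer control mean by over 5 SD of those controls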;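 also: ratio is mean of duplicate wells from kinetic YFP trace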
ClC-1 inh – blocks the rat ClC-1 voltage-dependent chloride channel; ratio percent, % at 10 µM; 2,300 tested, under 10 active; shares compounds with ANO1 block; CHO ClC-1-YFP, iodide influx fluorescence quench; iodide control reads 0, buffer control 100; AID 652236;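 active = duplicate-mean ratio percent above the mean of iodide-only control wells, which defines zero, plus 5 of their SD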;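 also: higher percent means stronger block of ClC-1 iodide influx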
Starred values were filed as active, the others as inactive; i = inactive; . = no result given. Hits are enriched below; roughly 2.3% of the tested compounds scored in any of these assays.

SMILES	CHT inh	CHT allo act	ANO1 activ	ANO1 block	TMEM16A reconf	TMEM16A Ca cntr	Parental YFP cnt	ClC-1 inh
COc1cc(NS(=O)(=O)c2ccc(C)cc2C)cc(OC)c1OC	i	i	i	100*	28%*	i	-0.99	-12
CCOC(=O)c1ccc(NS(=O)(=O)c2ccc(Cl)nc2)cc1	i	i	.	i	.	.	.	.
COc1ccccc1CN(C)C(=O)c1ccc(COc2ccccc2)cc1	i	i	i	100*	i	i	-0.92	-2
Cc1ccc2nc(N3CCN(C(=O)c4ccco4)CC3)c3nncn3c2c1	i	i	i	i	.	.	.	.
N#C/C(=C\c1ccc(O)c(O)c1)S(=O)(=O)c1ccccc1	i	i	i	i	41%*	i	-0.81	4
COC(=O)COc1ccc(S(=O)(=O)Nc2ccc3c(c2)OCCO3)cc1C	i	i	i	25*	18%*	i	-1	-6
O=S(=O)(Nc1nc(-c2ccccc2)cs1)c1cc(Cl)ccc1Cl	i	i	i	25*	24%*	i	-1.1	-10
COc1ccc(N(CC(=O)NC2CCCC2)C(=O)Cn2nnc(-c3ccc(C)cc3)n2)cc1	i	i	i	25*	i	i	-0.93	-4
Cn1c(/C=C(\C#N)C(N)=S)ccc1-c1ccc(Br)cc1	.	.	i	.	.	.	.	.
COc1ccc(/C=C2\SC(=S)N(CC(=O)OCC(=O)Nc3cc(Cl)cc(Cl)c3)C2=O)cc1	i	i	i	i	.	.	.	.
CCCn1c(=N)c(C(=O)NC2CCCC2)cc2c(=O)n3cccc(C)c3nc21	i	i	i	i	.	.	.	.
COc1ccccc1C1CCN(C(=O)c2ccccc2)CC1	i	i	i	i	.	.	.	.
N#CC(c1ccccc1)c1ccc(C(=O)c2ccc(F)cc2)cc1 (stereo unspecified)	i	i	i	i	.	.	.	.
CCCCOC(=O)n1c(=O)oc2ccc(S(=O)(=O)N3CCCCC3)cc21	i	i	i	25*	20%*	i	-1	-8
CCCCNc1c([N+](=O)[O-])c(=O)n(C)c2ccccc12	i	i	i	i	.	.	.	.
CCn1nc([N+](=O)[O-])c(C(C#N)c2nc3cc(C(F)(F)F)ccc3s2)c(Cl)c1=O (stereo unspecified)	i	i	i	i	.	.	.	.
Cc1ccc(N2C(=O)N(CC(=O)Nc3ccc(C)cc3C)C(=O)C2C)cc1 (stereo unspecified)	i	i	i	i	.	.	.	.
Cc1ccc2sc(C)cc(=O)c2c1	.	.	i	.	.	.	.	.
COc1ccc(C)c2sc(N(CCN(C)C)C(=O)/C=C/c3cccs3)nc12	i	i	i	i	.	.	.	.
O=C(NC(=S)Nc1ccc(F)c(Cl)c1)C1CC1	i	i	i	i	.	.	.	.
COc1ccc(OC)c(NC(=O)CC2Oc3ccccc3NC2=O)c1 (stereo unspecified)	i	i	i	i	.	.	.	.
CCc1ccc(NC(=O)c2cnn(-c3ccccc3)c2C)cc1	i	i	i	i	.	.	.	.
Cc1c(C(=O)Nc2ccc3c(c2)OCCO3)sc2nc(-c3ccccc3)cn12	i	i	i	25*	16%*	i	-0.94	-12
O=C(NC1CCCC1)C(c1ccncc1)N(C(=O)Cc1cccs1)c1cccc(F)c1 (stereo unspecified)	i	i	i	i	.	.	.	.
COc1ccc(/C=C2\Oc3cc(OCC(=O)N4CCC(C(=O)O)CC4)ccc3C2=O)c(OC)c1OC	i	i	i	i	.	.	.	.
SMILES	CHT inh	CHT allo act	ANO1 activ	ANO1 block	TMEM16A reconf	TMEM16A Ca cntr	Parental YFP cnt	ClC-1 inh
Nc1cc(S(=O)(=O)N2CCCCC2)ccc1Oc1ccccc1	i	i	i	25*	16%*	i	-1	-9
Cc1oncc1-c1csc(-c2ccccc2)n1	i	i	i	100*	i	i	-0.93	-12
CCn1c(SCC(=O)Nc2ccccc2C(=O)OC)nnc1-c1ccc(N)cc1	i	i	i	i	.	.	.	.
CC(C)CC(=O)c1c[nH]c(C(=O)NCCCN2CCOCC2)c1	i	i	i	25*	i	i	-0.99	-10
COCCn1nnnc1C(c1ccccc1OC)N1CCc2ccccc2C1 (stereo unspecified)	i	i	i	i	.	.	.	.
CCOC(=O)c1ccc(NC(=O)c2cc(S(=O)(=O)N3CCOCC3)ccc2O)cc1	i	i	i	25*	37%*	i	-0.86	-16
CSCCNC(=O)c1ccc2nc(C3CCCCC3)oc2c1	i	i	i	i	.	.	.	.
COc1cc(Cn2c(C(=O)O)cc3sccc32)cc(OC)c1OC	.	.	i	.	.	.	.	.
CNC(=S)N(Cc1ccc(OC)cc1)C1CC(=O)N(c2ccc(Cl)cc2)C1=O (stereo unspecified)	i	i	i	i	28%*	i	-0.96	-4
CCOC(=O)N1CCC(Nc2nc3ccccc3nc2NS(=O)(=O)c2ccc(Cl)cc2)CC1	i	i	i	i	32%*	i	-0.82	-144
CCCC(CCC)C(=O)Nc1c[nH]c(=O)[nH]c1=O	i	i	i	100*	i	i	-0.99	-22
O=C(CN1CCC(n2nnc3cc(F)ccc32)CC1)Nc1ccccc1N1CCOCC1	i	i	i	i	.	.	.	.
Cc1oc(C(C)(C)C)cc1C(=O)N1CCCC1C(=O)O (stereo unspecified)	i	i	i	i	.	.	.	.
CC(=O)N(Cc1ccccc1)c1ncc2c(n1)c(=O)c(C#N)c1ccccn12	i	i	i	25*	i	i	-0.91	-8
CON1C(=O)C(=O)N(OC)C(C)(C)C1(C)C	i	i	i	i	.	.	.	.
O=C(NCc1nc(-c2ccc(C(F)(F)F)cc2)no1)Nc1ccc(OC(F)(F)F)cc1	i	i	i	i	.	.	.	.
CCOC(=O)[C@H]1[C@H]2COc3ccc(Cl)cc3[C@@H]2N2C(=O)CN(Cc3ccc(Cl)cc3)C(=O)[C@@]12C	.	.	i	.	.	.	.	.
COc1ccc(CN2C(=O)c3ccccc3C(/C=N\OCc3ccc(C)cc3)C2=O)cc1 (stereo unspecified)	i	i	i	i	26%*	i	-1.3	-6
Cc1ccc(S(=O)(=O)Nc2nc3ccccc3nc2Nc2cccc(S(=O)(=O)N3CCCC3)c2)cc1	i	i	i	i	.	.	.	.
CCOc1ccc(Oc2ccc(S(=O)(=O)N3CCOCC3)cc2N)cc1	i	i	i	i	.	.	.	.
